Measured values taken from PubChem BioAssay AID1117361 (Southern Research Institute, 2015).
The campaign covered roughly 3,600 compounds. About 900 (25%) were called active. Not all results are given here. Measured potencies and affinities stand elsewhere. Unmarked numbers belong to inactive results. No rule for the calls is given here.

target: Protein Tat (Human immunodeficiency virus type 1 group M subtype B (isolate HXB2)) (UniProt P04608); test: HIV-1 Tat–TAR interaction blockers – biochemical, fluorescence polarization, FAM-labeled TAR RNA, counter-screen for Vif-APOBEC3G degradation inhibitor project, dose response (AID 1117361); conditions: Tat-TAR RNA binding; series mostly up to 100 µM; inhibition: at the top concentration

SMILES | inhibition [%] | outcome
Cc1sc(-c2ccccn2)nc1OC(=O)c1cccc(Cl)c1Cl | 1.35 | –
CCCS(=O)(=O)N1CCCC(C(=O)NCCCOC(C)C)C1 (configuration not stated) | 5.41 | –
CC(C)C(=O)Nc1nnc(Sc2ccc(N(C)C)cc2)s1 | 22.3 | –
O=S(=O)(c1ccccc1)N1CCN(S(=O)(=O)N2CCCCC2)CC1 | 2.05 | –
COc1cc(C(=O)OCC(=O)N2CCCC2)cc(OC)c1OC | 2.03 | –
Cc1ccccc1NC(=O)Cc1nc(COC(=O)Cc2ccccc2F)cs1 | – | inactive
COc1ccc(S(=O)(=O)NNC(=O)c2sccc2-n2cccc2)cc1 | – | inactive
COC(=O)CC1Oc2ccccc2N(Cc2ccccc2)C1=O (configuration not stated) | 6.08 | –
CCOC(=O)C1(Cc2ccc(OC)cc2)CCN(C(=O)c2cccc3nccnc23)CC1 | – | inactive
O=C(CN1CCN(S(=O)(=O)c2ccc(F)cc2)CC1)Nc1cc(C(F)(F)F)ccc1Cl | 2.05 | –
O=C(Nc1cccc(C(F)(F)F)c1)c1cc(S(=O)(=O)N2CCCCC2)ccc1N1CCOCC1 | – | inactive
Cc1cccc(Cc2nnc(CCC(=O)N(C)C3CCOC3)o2)c1 (configuration not stated) | – | inactive
Cc1noc(C)c1COC(=O)c1cccc(S(=O)(=O)N2CCCCCC2)c1 | – | inactive
O=C(NCc1cccs1)Nc1cccs1 | 25.9 | –
c1ccc(CCc2nn3c(C4COc5ccccc5O4)nnc3s2)cc1 (configuration not stated) | 0.33 | –
CCOc1ccc(N(CC(=O)NC2CCCCC2)S(=O)(=O)c2c(C)noc2C)cc1 | 6.14 | –
CCOc1ccc(N(CC(=O)NCc2ccc(F)cc2)S(=O)(=O)c2c(C)noc2C)cc1 | 4.09 | –
C=C(C)Cn1c(C)cc(C)c(S(=O)(=O)c2ccccc2C)c1=O | 6.82 | –
C/C(=C\C(=O)c1ccc(Br)cc1)N1CCCCC1 | – | inactive
O=c1cc(OCc2ccccc2)cc[nH]1 | – | inactive
NCCOc1ccccc1Cc1ccccc1 | 4.09 | –
COc1ccc(OCC(O)CNc2ccc(Br)cc2)cc1 (configuration not stated) | 3.41 | –
COc1ccc(NCc2nc3ccccc3n2CCOc2ccccc2)cc1 | 24.6 | –
COc1cc(Br)c(CNc2cc(C)ccc2C)cc1OC | 3.01 | –

SMILES | inhibition [%] | outcome
O=C(NC(=S)NCCN1CCOCC1)c1ccc(Cl)cc1Cl | 4.73 | –
CN(C1=C(NC(=O)c2ccc(Cl)cc2)C(=O)c2ccccc2C1=O)c1ccccc1 | 7.5 | –
CC(=O)NCCC(=O)NCc1ccc(F)cc1 | 4.73 | –
Cc1cccc(N2CCN(C(=O)c3ccncc3)CC2)c1C | 19.8 | –
CCOc1ccc(S(=O)(=O)N2CC(=O)Nc3ccccc32)cc1C#N | 4.34 | –
C=CCc1cc(/C=N\NC(=O)CSc2nnc(CCCc3ccc(OC)c(C)c3)o2)cc(OC)c1O | 2.05 | –
Cc1ccc(Nc2cnn(C34CC5CC(CC(CC(=O)O)(C5)C3)C4)c(=O)c2Cl)cc1C | 2.03 | –
CCOC(=O)CN1C(=O)C(Sc2n[nH]c(-c3ccccc3)n2)CCc2ccccc21 (configuration not stated) | 8.11 | –
NCCC(=O)N1c2ccccc2Sc2ccccc21 | – | inactive
COc1cccc(CNCCc2c[nH]c3ccccc23)c1OCc1ccccc1 | 23.9 | –
CCOc1cc(CNc2ccc(O)cc2)cc(Br)c1OCc1ccccc1F | 3.3 | –
CCOCC(O)CS(=O)Cc1ccccc1 (configuration not stated) | – | inactive
CC(=NNC(=S)SCc1ccccc1)c1ccccn1 | – | inactive
Cc1cc(C)n2nc(C(=O)Nc3cccnc3)nc2n1 | 4.73 | –
O=C(Nc1cccnc1)c1sc(Nc2ccccc2F)nc1-c1ccccc1 | – | inactive
Cc1cc(NC(=O)CSc2nnc(-c3ccoc3C)n2N)no1 | 8.78 | –
CCOC(=O)N1CCN(S(=O)(=O)c2ccc(F)c(C(=O)Nc3cc(C)cc(C)c3)c2)CC1 | 3.41 | –
CC(C)OCCCNC(=O)CNC(=O)c1cccs1 | – | inactive
COc1ccc(S(=O)(=O)N2CCN(C(=O)c3cc(C)on3)CC2)cc1 | – | inactive
Cc1ccc(C(=O)/C=C/c2cc(C#N)n(C)c2C)cc1 | – | inactive
CCOC(=O)c1c(NC(=O)CSc2nncs2)sc(C)c1C | 2.73 | –
O=C1CCCC2=C1C(O)(C(F)(F)F)C(=O)N2Cc1ccccc1 (configuration not stated) | 2.73 | –
CCOC(=O)C1=C(C)n2c(s/c(=C/c3cccc([N+](=O)[O-])c3)c2=O)=NC1c1ccc(O)c(OC)c1 (configuration not stated) | 8.11 | –
CCOC(=O)C1(C)NC(c2ccco2)C2C(=O)N(CC)C(=O)C21 (configuration not stated) | – | inactive

SMILES | inhibition [%] | outcome
CCN(Cc1ccccc1)S(=O)(=O)c1ccc(C(=O)Nc2nnc(C3CC3)o2)cc1 | 3.38 | –
COCCNC(=O)COc1ccc(Br)cc1Cl | – | inactive
COc1ccc(-c2cc3ccc(OCc4nn[nH]n4)cc3oc2=O)cc1 | 17.7 | –
NC(=O)c1ccc(N2CCN(c3ncc(C(F)(F)F)cc3Cl)CC2)cc1 | 12.4 | –
O=C(Cn1cc2c(n1)CCCC2)NCc1cccnc1 | 3.41 | –
COc1ccc(S(=O)(=O)N2CCC(C(=O)NCCC3=CCCCC3)CC2)cc1C | – | inactive
O=C(/C=C/c1ccco1)c1cccnc1 | 3.67 | –
Clc1ccc(-c2nnc(SCc3ccon3)o2)c(Cl)c1 | 4.05 | –
CCOC(=O)c1cccc(NC(=O)CCc2nc(-c3ccc(C)cc3)no2)c1 | – | inactive
CCCOc1ccc(-c2nnn(CC(=O)OCC)n2)cc1 | – | inactive
O=C1c2ccccc2C(=O)N1CCc1csc(-c2ccc(F)cc2)n1 | 2.03 | –
O=C(O)Cn1c(O)c(C=Nc2ccccc2)sc1=S | 18.2 | –
Cc1cc(C)c(C)c(S(=O)(=O)N2C(=S)NC(=O)C2C(C)C)c1C (configuration not stated) | 0.68 | –
Cc1cc(Oc2ccc(-c3ccccc3)cc2)n2ncnc2n1 | 0.68 | –
CCn1c(SCC(=O)NCc2ccc3c(c2)OCO3)nnc1-c1cccs1 | 0.68 | –
CCOC(=O)C/C(C)=N\Nc1ccc([N+](=O)[O-])cc1[N+](=O)[O-] | – | inactive
O=C(c1ccc(N2CCN(C3CC(=O)N(c4ccc(F)cc4)C3=O)CC2)cc1)c1cccnc1 (configuration not stated) | – | inactive
CN(C)S(=O)(=O)c1ccc(NC(=O)N2CCN(c3cccc(C(F)(F)F)c3)CC2)cc1 | 2.03 | –
O=S(=O)(c1cccc(C(F)(F)F)c1)N1CCN(c2ccccc2)CC1 | 0.68 | –
COc1cccc(CNCC(=O)Nc2ccc(N3CCOCC3)cc2)c1 | – | inactive
C=CCOc1c(Br)cc(CNn2nnnc2N)cc1OCC | 8.19 | –
O=C(O)CN1C(=O)COc2cc(S(=O)(=O)N3CCCC3)ccc21 | 8.78 | –
O=C(c1cc(Cl)ccc1Cl)N1CCN(c2ccccn2)CC1 | 2.7 | –
Clc1ccc(-c2cnc(Oc3ccccc3)nc2)cc1 | – | inactive
